The panel holds about 79,000 compounds, 15% with a hit somewhere; the sample as a whole holds those more often. Rule as the data show it: active = growth inhibition above about 70%; inactive = the rest.
Key:
[1] = NCI Yeast Anticancer Drug Screen. Data for the rad50 strain (AID 155);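 also: 0% = growth of vehicle-only cultures of the same strain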; details: S. cerevisiae rad50 strain growth inhibition; at 50.0 µM; hits give high values
Summary of the method: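 Readout: growth inhibition relative to vehicle-treated cultures. Compound exposure was carried out in a genetically defined yeast strain deficient in DNA damage repair.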

[2] = NCI Yeast Anticancer Drug Screen. Data for the mec2-1 strain (AID 157); details: S. cerevisiae mec2-1 strain, at 50.0 µM, hits give high values
Summary of the method: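 Yeast mec2-1 mutant treated with compound. Readout: growth inhibition vs vehicle controls.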

[3] = NCI Yeast Anticancer Drug Screen. Data for the sgs1 mgt1 strain (AID 161);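 also: 0% = growth of cultures given vehicle only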; details: S. cerevisiae sgs1 mgt1 strain, at 50.0 µM, hits give high values
Summary of the method: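 Read-out: growth inhibition vs vehicle controls. Cells: mutant yeast strain deficient in DNA damage repair.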

[4] = NCI Yeast Anticancer Drug Screen. Data for the cln2 rad14 strain (AID 165);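 also: 0% = growth equal to vehicle treated cultures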; details: S. cerevisiae cln2 rad14 strain, at 50.0 µM, hits give high values
Summary of the method: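 cln2 rad14 yeast strain; compound exposure; growth inhibition read vs vehicle controls.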

[5] = NCI Yeast Anticancer Drug Screen. Data for the bub3 strain (AID 167); details: S. cerevisiae bub3 mutant strain, at 50.0 µM, hits give high values
Summary of the method: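 Readout: yeast growth inhibition, expressed relative to vehicle-only wells. The test organism is a mutant strain from a panel with lesions in DNA repair or checkpoint genes.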

[6] = NCI Yeast Anticancer Drug Screen. Data for the mlh1 rad18 strain (AID 175); details: S. cerevisiae mlh1 rad18 strain growth inhibition; at 50.0 µM; hits give high values
Summary of the method: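 Yeast w/ defined DNA-repair lesions; compound exposure; growth vs vehicle controls → % inhibition.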

Measured: growth inhibition

O=c1[nH]ncc(N/N=C(/C=C/c2ccc(C/C(=N/Nc3cn[nH]c(=O)c3Cl)c3ccccc3)cc2)c2ccccc2)c1Cl
inactive: [1] 30.1% | [2] 8.8% | [3] 33.2% | [4] -15.6% | [5] 9.65% | [6] 4%

COC(=O)C1CC(=C(C)C)CCC1=O (stereo unspecified)
inactive: [1] 11.1% | [2] 2.15% | [3] 0.4% | [4] 11.2% | [5] 8.7% | [6] -1.7%

CCCCCN(CCOC(=O)c1ccc([N+](=O)[O-])cc1)CCOC(=O)c1ccc([N+](=O)[O-])cc1
inactive: [1] 7.5% | [2] 4.7% | [3] 7.25% | [4] 7.8% | [5] -2.6% | [6] 7.45%

NNC(=O)N/N=C(\CBr)c1ccc(Cl)cc1
inactive: [1] -2.35% | [2] -0.45% | [3] 6.9% | [4] -47.6% | [5] 3.95% | [6] 4.35%

CS(=O)(=O)Nc1ccc(C(=O)CCN2CCCCCC2)cc1
inactive: [1] -4.35% | [2] 8.9% | [3] -28.9% | [4] -6.6% | [5] -27.5% | [6] -23.1%

CSC1=C(c2ccc(Cl)cc2)SC(N2CCCCC2)N1c1ccc([N+](=O)[O-])cc1 (stereo unspecified)
inactive: [1] 0.55% | [2] -0.05% | [3] 1.7% | [4] 5.2% | [5] 5.4% | [6] 4.9%

CSc1ccc(NC(=O)C(Cl)Cl)cc1
inactive: [1] -3.35% | [2] 5.8% | [3] 5.1% | [4] 13% | [5] -15.3% | [6] 1.9%

C=C(/C=C/CCCC)NC(=O)OCc1ccccc1
inactive: [1] 13.4% | [2] 12.4% | [3] 8% | [4] -39.5% | [5] 1.25% | [6] 18.9%

Oc1ccccc1CN=Cc1ccccc1
inactive: [1] 7.45% | [2] 4.1% | [3] -4.25% | [4] -0.5% | [5] -27.2% | [6] 4.85%

CN1OC(CO)CC12C1CC3CC(C1)CC2C3 (stereo unspecified)
inactive: [1] -41% | [2] -19.1% | [3] -53.5% | [4] -3.4% | [5] -42.7% | [6] -53.8%

O=S(=O)(Nc1cccc(C(F)(F)F)c1)c1ccc(F)cc1
inactive: [1] 6.95% | [2] 9.5% | [3] 11% | [4] 12.9% | [5] -3.5% | [6] 42.9%

C/C=C/C(=O)N1C(=O)OC[C@@H]1c1ccccc1
inactive: [1] 37.4% | [2] 54.5% | [3] 49.7% | [4] 46.6% | [5] 53.6% | [6] 31.9%

CCCCCCCCCCCCCCC(=O)OCCN(C)C
inactive: [1] -3.6% | [2] -18% | [3] 1.45% | [4] -18.2% | [5] 8.35% | [6] -10.1%

COc1ccc2c(c1)C(=O)N1CCOC1C2C(=O)O (stereo unspecified)
inactive: [1] 0.1% | [2] -31.8% | [3] -9.5% | [4] 11.3% | [5] -0.8% | [6] -30.3%

CCOC(=O)C(=O)Nc1nc2ccc(OC)cc2s1
inactive: [1] -39.8% | [2] -7.3% | [3] -10.8% | [4] 6.75% | [5] 0.15% | [6] 9.25%

[N-]=[N+]=N[Si](c1ccccc1)(c1ccccc1)c1ccccc1
inactive: [1] -17.1% | [2] -11.4% | [3] 2.35% | [4] 7.6% | [5] -7.7% | [6] 7.25%

COc1ccc(C(c2cc3c(cc2O)OCO3)N2CCCCC2)c(OC)c1 (stereo unspecified)
inactive: [1] -31.2% | [2] -13.1% | [3] -12.2% | [4] -22.4% | [5] -2.15% | [6] -6.95%

COc1cccc(/C=C2\SC(=S)N(/C=C3\C(=O)Oc4ccccc4C3=O)C2=O)c1O
inactive: [1] 12.2% | [2] 40.1% | [3] 59% | [4] 50.6% | [5] 12.8% | [6] 23.6%

O=Ic1ccccc1
inactive: [1] 16.6% | [2] 0.2% | [3] 1.5% | [4] 10.9% | [5] -0.3% | [6] -8.8%

COc1ccc(OC)c2c1CCCC2
inactive: [1] -8.4% | [2] -5.95% | [3] -1.65% | [4] -7.35% | [5] 0.95% | [6] 7.1%

Cc1cccc(C(=O)c2ccc(C)cc2C)c1
inactive: [1] 17.1% | [2] 6.65% | [3] -7.55% | [4] 6.75% | [5] -0.7% | [6] 5.4%

COC(=O)c1cc2ccccc2cc1Nc1ccc2ccccc2c1
inactive: [1] 2.25% | [2] 4.7% | [3] 5.25% | [4] -10.3% | [5] -0.7% | [6] 7.3%

CC(=O)Nc1ccc(NC(=O)Nc2cc(Cl)ccc2C)cc1
inactive: [1] 14.3% | [2] 5.05% | [3] 0.7% | [4] 13.1% | [5] 17.8% | [6] 5.1%

O=CNCCN(C=O)CCO
inactive: [1] -28.6% | [2] -29.9% | [3] -31.9% | [4] 1.85% | [5] -12% | [6] -9.55%

COc1cc(C2(C)OC(=O)c3ccccc32)c(OC)c2ccccc12 (stereo unspecified)
inactive: [1] 27.9% | [2] 2.3% | [3] 30.4% | [4] 31.3% | [5] 30.9% | [6] 14.2%

O=C(CC[n+]1ccccc1)NCCCCCCNC(=O)CC[n+]1ccccc1
inactive: [1] -17.9% | [2] -31.9% | [3] -23.5% | [4] 7.5% | [5] -17.4% | [6] -21.9%

CCN(CC)c1ccc(N=C2C=C(C(=O)Nc3ccccc3OC)C(=O)c3ccccc32)c(C)c1
inactive: [1] -24.6% | [2] -28.6% | [3] -12.7% | [4] 5.25% | [5] -2.6% | [6] -16.5%

CCOC(=O)CCCCCCCCCC[N+](CC)(CC)CC(=O)c1ccc(NC(C)=O)cc1
inactive: [1] -1.05% | [2] -2.35% | [3] 3.5% | [4] 12.3% | [5] 16.8% | [6] -0.1%

O=C(N/N=C/C1CCCCC1)C(=O)N/N=C/C1CCCCC1
inactive: [1] 4.45% | [2] 6.65% | [3] 8.55% | [4] -7.45% | [5] 28.2% | [6] -58.5%

NS(=O)(=O)c1ccc(N=Cc2ccccc2)cc1
inactive: [1] 0.4% | [2] -1.35% | [3] 12.6% | [4] 5.45% | [5] 15.2% | [6] 10.1%

Cc1nc(Cc2ccc(O)c(O)c2)c(C)o1
inactive: [1] 6.7% | [2] 13.9% | [3] 3.95% | [4] -17.2% | [5] -18% | [6] 8.2%

O=C1OC2(c3ccc(O)cc3Oc3cc(O)ccc32)C2C3CCC(O3)C12 (stereo unspecified)
inactive: [1] 52.2% | [2] 38.2% | [3] 42.2% | [4] 27% | [5] 37.2% | [6] 40.4%

C[N+](C)(C)CC(=O)N/N=C(/Cc1nc2ccc([N+](=O)[O-])cc2[nH]c1=O)C(=O)Nc1cc(C(F)(F)F)ccc1Cl
inactive: [1] -13.2% | [2] 3.7% | [3] 3.35% | [4] 8.55% | [5] -5.4% | [6] 16.2%

CN(C)/N=N/c1nc2c(c(=O)n(C)c(=O)n2C)n1CC(O)CO (stereo unspecified)
inactive: [1] 11.4% | [2] 29% | [3] 22.1% | [4] -2.85% | [5] 2% | [6] 27.1%

S=c1nc[nH]c2c1ncn2C1OC(COCc2ccccc2)C(OCc2ccccc2)C1OCc1ccccc1 (stereo unspecified)
inactive: [1] 31.2% | [2] 15.1% | [3] 17.4% | [4] 14.7% | [5] 2.1% | [6] 5.9%

[Cl][Co][Cl].[NH-]CCC[NH-].[NH-]CCC[NH-]
inactive: [1] 1.5% | [2] 21.3% | [3] 13.3% | [4] 10.2% | [5] -4.4% | [6] 16.7%

COc1ccccc1NC(=O)C1=C(C)NC(C)=C(C(=O)Nc2ccccc2OC)C1c1ccccc1Cl
inactive: [1] 11.3% | [2] -4.4% | [3] 3.85% | [4] 17.9% | [5] -6.45% | [6] 23.4%

O=C(O)c1cc(Cc2ccc(I)c(C(=O)O)c2)ccc1I
inactive: [1] 20.9% | [2] 2.5% | [3] 32.9% | [4] 29% | [5] -5.75% | [6] 40.5%

O=C(C(=O)c1cc(-c2ccccc2)nc2ccc3ccccc3c12)c1ccccc1
inactive: [1] -24.3% | [2] -5.65% | [3] -1.05% | [4] 13.9% | [5] 30.1% | [6] 14.3%

CCC(CC)=C(c1ccc(C)cc1)c1ccc(C)cc1
inactive: [1] -25.2% | [2] -12.7% | [3] -1.9% | [4] -52.8% | [5] 4.7% | [6] -12.4%

O=c1ccc2cc3ccoc3c(OCCOCCOCCOCCOc3c4occc4cc4ccc(=O)oc34)c2o1
inactive: [1] 14.7% | [2] 17.4% | [3] 11.4% | [4] -17.2% | [5] 3.5% | [6] 26.8%

From PubChem BioAssay (NCI)
